Values without a mark were called inactive. Calls of active or inactive are those of the source. Unless noted, no stated cut-off is given here; in the data, active means inhibition above about 25%; inactive means the rest.
Assays:
[1] = biological target: Nuclear receptor coactivator 3 (Homo sapiens) (UniProt Q9Y6Q9); assay: SRC3 coactivator transcriptional activity inhibitors, confirmation, cell-based, luminescence, quadruplicate (AID 588792;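 active means mean inhibition over 43.08%, the solvent-only control mean plus 3 SD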;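 further: 0% = DMSO treated cells and 100% = gossypol at 36 µM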); details: HEK293 GAL4-SRC3 luciferase reporter, at 3.6 µM, active compounds read high
Chain of Nuclear receptor coactivator 3 (Homo sapiens) (Q9Y6Q9 whole entry, looked up, the tested form may be a part): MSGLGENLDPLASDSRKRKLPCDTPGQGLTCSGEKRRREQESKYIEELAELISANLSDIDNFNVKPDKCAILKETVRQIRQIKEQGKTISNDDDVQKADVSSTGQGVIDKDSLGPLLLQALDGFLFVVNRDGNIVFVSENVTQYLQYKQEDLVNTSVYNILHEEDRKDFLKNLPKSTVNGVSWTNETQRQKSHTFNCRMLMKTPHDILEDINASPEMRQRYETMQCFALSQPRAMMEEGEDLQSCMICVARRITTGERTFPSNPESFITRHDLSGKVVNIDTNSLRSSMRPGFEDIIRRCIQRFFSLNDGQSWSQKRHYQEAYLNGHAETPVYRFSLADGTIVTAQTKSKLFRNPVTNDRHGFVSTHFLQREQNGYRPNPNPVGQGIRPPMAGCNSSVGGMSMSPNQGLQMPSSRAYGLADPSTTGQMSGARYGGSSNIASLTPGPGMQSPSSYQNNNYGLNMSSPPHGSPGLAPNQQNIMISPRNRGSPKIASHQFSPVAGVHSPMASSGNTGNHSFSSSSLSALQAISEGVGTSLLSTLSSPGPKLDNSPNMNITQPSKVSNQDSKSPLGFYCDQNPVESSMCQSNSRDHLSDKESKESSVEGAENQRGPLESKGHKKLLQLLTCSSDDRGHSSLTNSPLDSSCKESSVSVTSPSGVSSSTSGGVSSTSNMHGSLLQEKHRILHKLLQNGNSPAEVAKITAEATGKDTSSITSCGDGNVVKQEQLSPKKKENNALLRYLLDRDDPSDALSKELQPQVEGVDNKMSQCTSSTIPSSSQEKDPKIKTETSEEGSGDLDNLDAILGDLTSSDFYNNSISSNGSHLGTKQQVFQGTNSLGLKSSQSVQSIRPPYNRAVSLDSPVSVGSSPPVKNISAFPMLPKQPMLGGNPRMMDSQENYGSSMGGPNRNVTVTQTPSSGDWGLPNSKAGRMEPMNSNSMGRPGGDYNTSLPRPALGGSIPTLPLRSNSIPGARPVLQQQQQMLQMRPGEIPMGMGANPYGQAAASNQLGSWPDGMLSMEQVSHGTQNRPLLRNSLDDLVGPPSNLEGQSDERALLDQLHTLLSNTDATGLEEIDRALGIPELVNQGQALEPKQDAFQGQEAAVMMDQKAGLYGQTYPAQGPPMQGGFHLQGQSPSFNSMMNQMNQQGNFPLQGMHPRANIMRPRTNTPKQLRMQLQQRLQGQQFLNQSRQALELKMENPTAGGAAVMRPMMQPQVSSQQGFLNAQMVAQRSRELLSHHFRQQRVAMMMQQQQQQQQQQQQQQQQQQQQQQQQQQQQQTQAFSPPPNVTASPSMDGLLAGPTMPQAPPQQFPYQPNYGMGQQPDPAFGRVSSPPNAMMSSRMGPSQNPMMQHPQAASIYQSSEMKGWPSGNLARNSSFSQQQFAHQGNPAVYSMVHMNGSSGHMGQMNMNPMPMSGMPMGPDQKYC

[2] = tested on: transactivating tegument protein VP16 (Human herpesvirus 1), Gal4-VP16 luciferase reporter; assay: VP16 transactivation inhibitors, counter-screen for SRC3 inhibitor project, cell-based, luminescence, high throughput (AID 588794; in the data active means inhibition above about 30%); details: mammalian cells, VP16-driven luciferase reporter luminescence; at 3.6 µM; active compounds read high
[3] = biological target: Nuclear receptor coactivator 1 (Homo sapiens) (UniProt Q15788); assay: SRC1 coactivator transcriptional activity inhibitors, confirmation, cell-based, luminescence, quadruplicate (AID 588820;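 active means mean inhibition above 46.68%, the untreated control wells mean plus 3 SD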;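 further: 0% = DMSO wells and 100% = gossypol 36 µM treated wells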); details: HEK293 GAL4-SRC1 luciferase reporter, at 3.6 µM, active compounds read high
Chain of Nuclear receptor coactivator 1 (Homo sapiens) (Q15788 whole entry, looked up, the tested form may be a part): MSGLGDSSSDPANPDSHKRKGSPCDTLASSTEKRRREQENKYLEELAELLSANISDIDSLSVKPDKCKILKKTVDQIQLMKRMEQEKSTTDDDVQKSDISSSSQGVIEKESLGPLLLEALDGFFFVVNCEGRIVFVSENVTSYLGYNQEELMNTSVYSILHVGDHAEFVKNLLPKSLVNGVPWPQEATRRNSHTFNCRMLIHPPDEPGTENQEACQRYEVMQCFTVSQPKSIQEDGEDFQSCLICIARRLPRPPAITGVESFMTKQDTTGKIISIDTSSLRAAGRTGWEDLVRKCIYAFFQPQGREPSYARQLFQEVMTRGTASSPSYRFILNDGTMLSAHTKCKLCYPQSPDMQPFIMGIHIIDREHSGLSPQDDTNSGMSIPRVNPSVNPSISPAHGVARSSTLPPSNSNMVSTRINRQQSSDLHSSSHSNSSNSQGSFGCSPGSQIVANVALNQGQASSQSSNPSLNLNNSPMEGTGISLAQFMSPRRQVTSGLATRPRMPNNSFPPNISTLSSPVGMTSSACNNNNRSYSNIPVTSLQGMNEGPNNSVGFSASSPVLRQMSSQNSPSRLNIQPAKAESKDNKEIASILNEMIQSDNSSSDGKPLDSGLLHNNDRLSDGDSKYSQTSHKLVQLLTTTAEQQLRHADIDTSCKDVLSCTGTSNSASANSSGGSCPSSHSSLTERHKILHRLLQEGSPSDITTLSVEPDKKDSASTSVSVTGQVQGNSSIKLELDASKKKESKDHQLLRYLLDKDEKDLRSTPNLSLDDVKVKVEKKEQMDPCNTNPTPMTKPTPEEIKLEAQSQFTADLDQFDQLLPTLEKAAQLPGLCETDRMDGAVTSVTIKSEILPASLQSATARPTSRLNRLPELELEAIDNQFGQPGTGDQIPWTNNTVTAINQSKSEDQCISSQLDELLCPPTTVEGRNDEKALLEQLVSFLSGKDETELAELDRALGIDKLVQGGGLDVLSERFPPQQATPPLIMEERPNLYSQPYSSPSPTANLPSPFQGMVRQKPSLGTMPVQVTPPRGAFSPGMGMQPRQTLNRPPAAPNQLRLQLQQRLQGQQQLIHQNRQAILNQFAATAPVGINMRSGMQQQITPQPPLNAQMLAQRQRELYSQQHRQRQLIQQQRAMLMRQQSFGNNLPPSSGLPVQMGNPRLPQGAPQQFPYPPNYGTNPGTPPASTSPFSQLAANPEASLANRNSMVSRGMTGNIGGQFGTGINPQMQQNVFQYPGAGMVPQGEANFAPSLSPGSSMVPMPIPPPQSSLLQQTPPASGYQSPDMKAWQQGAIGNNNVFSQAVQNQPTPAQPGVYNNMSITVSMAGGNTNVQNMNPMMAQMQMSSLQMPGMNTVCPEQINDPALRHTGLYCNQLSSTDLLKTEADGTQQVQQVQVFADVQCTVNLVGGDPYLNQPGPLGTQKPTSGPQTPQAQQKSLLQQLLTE

[4] = VP16 transactivation inhibitors, counter-screen for SRC1 inhibitor project, cell-based, luminescence, high throughput (AID 588824); details: cell-based VP16 transactivation luciferase luminescence; at 3.6 µM; active compounds read high

Compound | inhibition [1] | inhibition [2] | inhibition [3] | inhibition [4]
O=C(N/N=C/c1cc(Cl)ccc1O)c1ccc(Br)cc1 | 55.7% (active) | 40.1% (active) | 23.3% | 38.4% (active)
Cc1nc(N)c(CC(Br)CBr)c(Cl)n1 (configuration not stated) | 31.8% | 35.4% (active) | 44.4% | 28.9% (active)
COc1cccc(CN(C)C(=O)c2ccc(OCC(=O)Nc3cccc(C(F)(F)F)c3)c(OC)c2)c1 | 14.8% | 34% (active) | 6.82% | 35.6% (active)
N#CC(c1ccc(Cl)cc1)c1ccc2c(C(F)(F)F)cc(C(F)(F)F)nc2n1 (configuration not stated) | 62% (active) | 85.7% (active) | 32% | 83.3% (active)
NC(=S)NN=Cc1nccc2c(N)cccc12 | 72.3% (active) | 17.2% | 47.8% (active) | 8.49%
COc1ccc(-c2nsc3c(N4CCCCC4)ncnc23)cc1 | 32.4% | 20.4% | 1.39% | -6.65%
CCCCC(=O)NC(c1ccc(N(C)C)cc1)c1ccc2cccnc2c1O (configuration not stated) | 58.5% (active) | 43.9% (active) | 48% (active) | 55.9% (active)
CC(C)(C)[C@H]1C=C(C(=O)Nc2ccccc2)O[C@@H](OCCCCO)C1 | -13.7% | -16.4% | -41.4% | -38%
CC(C)c1ccc(/C=N/Nc2ccc(C(=O)O)cc2)cc1 | -6.28% | -26.7% | -72.5% | -51.3%
CC(C)(C)c1cc[n+](C2=C([O-])c3ccccc3C(=O)/C2=N\S(=O)(=O)c2cccs2)cc1 | 9.53% | 9.97% | -0.27% | 7.69%
CC(C)(C)c1nnc(N/N=C/c2cc(Br)ccc2O)n(N)c1=O | 79% (active) | 69.2% (active) | 72% (active) | 63% (active)
COC1CC(C)C(OC)c2cc(O)cc(c2O)NC(=O)C(C)=CC=CC(C)C(OC(N)=O)C(C)=CC(C)C1OC (configuration not stated) | 72.5% (active) | 80.2% (active) | -2.07% | 77% (active)
CCOc1ccc(-n2c(C)c(C(C)=O)c3cc(O)ccc32)cc1 | 59.7% (active) | 51.2% (active) | 60.8% (active) | 48.2% (active)
Cc1ccc(NC(=O)NC2CC(=O)N(c3ccc4c(c3)OCCO4)C2)cc1C (configuration not stated) | 41.9% | 33.8% (active) | 46% | 20.9%
COc1ccc2[nH]c(=O)c(CN(CCN3CCCC3)C(=O)Nc3ccccc3Cl)cc2c1 | 31.9% | 20.4% | 36% | 18.6%
CCCNC(=O)c1nnsc1S(=O)(=O)c1ccc(Cl)cc1 | 55.7% (active) | 6.39% | -64.8% | 5.6%
O=C(CCl)N1N=C(c2cccs2)CC1c1ccco1 (configuration not stated) | 27.7% | 6.29% | 18.4% | 17.4%
CCOc1cc(/C=C2\CN(C)C/C(=C\c3ccc(O)c(OCC)c3)C2=O)ccc1O | 56.2% (active) | 60.4% (active) | -18.5% | 75.6% (active)
Clc1ccc(-c2csc3ncnc(NCCN4CCOCC4)c23)cc1 | 32.2% | 25.3% | 46.6% | 31.8% (active)
COc1ccc(-n2c(C)c(C(C)=O)c3cc(OC(C)=O)ccc32)cc1 | 77.5% (active) | 55% (active) | 65.2% (active) | 60.4% (active)
COc1ccc(C)cc1N=Nc1ccc(O)c2ncccc12 | 9.14% | -10.3% | -18.4% | 0.73%
N#Cc1c2ccc(O)cc2n2ccccc12 | 41.8% | 21.9% | 42.8% | 11.9%

Compound | inhibition [1] | inhibition [2] | inhibition [3] | inhibition [4]
Cn1c(CC(=O)Nc2ccc(Cl)c(Cl)c2)nnc1SCC(=O)N1CCN(c2ccccc2)CC1 | 14.9% | 12.5% | 9.04% | 9.79%
COc1cc(C(=O)N/N=C(\c2ccccc2)c2ccccn2)cc(OC)c1OC | 32.9% | 23.2% | 28.5% | 21.9%
CC(C)(C)NC(=O)C(c1ccncc1)N(Cc1cccs1)C(=O)Cn1nnc(-c2ccc(F)cc2)n1 (configuration not stated) | 59.4% (active) | 35% (active) | 43% | 29.1% (active)
C(=Cc1cnc2ccccc2n1)c1ccc2c(c1)OCO2 | 58.3% (active) | 25.1% | -41.3% | 21.3%
O=C(C=P(c1ccccc1)(c1ccccc1)c1ccccc1)c1ccccc1-c1ccccc1C(=O)C=P(c1ccccc1)(c1ccccc1)c1ccccc1 | 60.6% (active) | 83.9% (active) | 24.4% | 82.8% (active)
CN(C)c1ccc(CNC(=O)CCNS(=O)(=O)c2cc(Br)cnc2N)cc1 | 31.5% | 19.3% | 8.5% | 20.7%
CC(=O)c1ccc(Nc2ncnc3ccc(Br)cc23)cc1 | 49.5% (active) | 39.7% (active) | 56.4% (active) | 37.8% (active)
O=C(CCl)N1N=C(c2ccco2)CC1c1cccs1 (configuration not stated) | 55.1% (active) | 31.6% (active) | 15.3% | 21.7%
C=CC[n+]1ccc(/C=C2\C=Cc3cc(C)ccc3N2CC)c2ccccc21 | 79.4% (active) | 86% (active) | 63.8% (active) | 86.7% (active)
COC(=O)c1ccc2nc(Nc3nc4ccc(F)cc4s3)sc2c1 | 21.2% | 3.83% | -36.1% | -19.9%
COc1ccc(C(=O)Cn2c(C(C)=O)nc3ccccc32)cc1 | -0.47% | -3.82% | -13.6% | -8.2%
Cc1ccc(-n2c(O)c(C=Nc3cc(C)on3)c3ccccc3c2=O)c(C)c1 | 52.8% (active) | 39.9% (active) | 44.8% | 35.7% (active)
CN(C)c1ccc(Nc2ncnc3ccc(Br)cc23)cc1 | 47.3% (active) | 30.8% (active) | 40.8% | 20.2%
CNC(=O)c1ccc(NC(=O)C2CCN(c3ncnc4sc(C)c(C)c34)CC2)cc1 | 51.6% (active) | 35.5% (active) | 48.7% (active) | 30% (active)
Cc1ccc2c(C)nc(Nc3nc(CSc4nc5ccccc5[nH]4)cc(=O)[nH]3)nc2c1 | 12.4% | 16.1% | -14.6% | 17.5%
O=C(Nc1nc(-c2ccc(S(=O)(=O)N3CCOCC3)cc2)cs1)c1ccccc1 | 0.95% | 19% | -17.1% | 12.6%
CCc1nc(Cl)c(C#N)c2c1CCCC2 | 43.2% (active) | 34.1% (active) | 34.8% | 28.9% (active)
COc1ccc(-c2csc(NC(=O)C3CCN(c4ncnc5sc(C)c(C)c45)CC3)n2)cc1OC | 24.1% | 58.1% (active) | 23.8% | 52.6% (active)
CCC(=O)Oc1c(C(=O)CC)cc2c(C)cc(=O)oc2c1C | 15.1% | 17.6% | 25.6% | 15.6%
O=C(NNc1ccccc1)C(=O)NNc1ccccc1 | 25.6% | 49.3% (active) | 8.21% | 48.9% (active)
CCn1nc(C)c(CNC(=O)c2cc(COc3ccc(F)cc3Cl)on2)c1C | 12.7% | 28.5% | 8.35% | 20%

— PubChem BioAssay
